# Experimental data reported in PubChem BioAssay (Tox21).
# Values joined by “and” are separate entries in the source; they are usually repeats but may differ in a detail not shown here. Equal entries are not always repeated. Results filed as inconclusive are left out. Entries that show only a call come without a potency. Some compounds were tested as several samples or in several runs, with calls that do not always agree. Active and inactive are the calls of the source. Calls come from the whole dose curve; as a rule, active = well fitted curve in the direction sought with a large enough effect in the repeat runs; inconclusive = weak or mixed curves; inactive = no such curve, though single readings can be large; an effect the other way counts as inactive or inconclusive.
# Molecular target: Voltage-gated inwardly rectifying potassium channel KCNH2 (Homo sapiens) (UniProt Q12809)
# Assay: Human Ether-a-go-go-Related Gene (hERG) channel small molecule antagonists: fluorescence cell-based qHTS assay (AID 1671200);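 for activity change, negative = inhibition: hERG-expressing U2OS cells given a thallium stimulus after FluxOR II dye loading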
# Conditions: hERG-U2OS cells, FluxOR thallium flux fluorescence; series mostly up to 76.8 µM; activity change, negative = inhibition: at the top concentration
# Summary of the method: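 Cell line hERG-U2OS; dye FluxOR II, 1 h RT dark; Tl+ stimulus; ex 480/em 540 nm, read each second for 2 min.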
# Note: nearly all actives have a fitted effect of over 50% in size.
# Potency is the fitted concentration of half-maximal effect.
# Voltage-gated inwardly rectifying potassium channel KCNH2 (Homo sapiens), sequence (Q12809 whole entry, looked up): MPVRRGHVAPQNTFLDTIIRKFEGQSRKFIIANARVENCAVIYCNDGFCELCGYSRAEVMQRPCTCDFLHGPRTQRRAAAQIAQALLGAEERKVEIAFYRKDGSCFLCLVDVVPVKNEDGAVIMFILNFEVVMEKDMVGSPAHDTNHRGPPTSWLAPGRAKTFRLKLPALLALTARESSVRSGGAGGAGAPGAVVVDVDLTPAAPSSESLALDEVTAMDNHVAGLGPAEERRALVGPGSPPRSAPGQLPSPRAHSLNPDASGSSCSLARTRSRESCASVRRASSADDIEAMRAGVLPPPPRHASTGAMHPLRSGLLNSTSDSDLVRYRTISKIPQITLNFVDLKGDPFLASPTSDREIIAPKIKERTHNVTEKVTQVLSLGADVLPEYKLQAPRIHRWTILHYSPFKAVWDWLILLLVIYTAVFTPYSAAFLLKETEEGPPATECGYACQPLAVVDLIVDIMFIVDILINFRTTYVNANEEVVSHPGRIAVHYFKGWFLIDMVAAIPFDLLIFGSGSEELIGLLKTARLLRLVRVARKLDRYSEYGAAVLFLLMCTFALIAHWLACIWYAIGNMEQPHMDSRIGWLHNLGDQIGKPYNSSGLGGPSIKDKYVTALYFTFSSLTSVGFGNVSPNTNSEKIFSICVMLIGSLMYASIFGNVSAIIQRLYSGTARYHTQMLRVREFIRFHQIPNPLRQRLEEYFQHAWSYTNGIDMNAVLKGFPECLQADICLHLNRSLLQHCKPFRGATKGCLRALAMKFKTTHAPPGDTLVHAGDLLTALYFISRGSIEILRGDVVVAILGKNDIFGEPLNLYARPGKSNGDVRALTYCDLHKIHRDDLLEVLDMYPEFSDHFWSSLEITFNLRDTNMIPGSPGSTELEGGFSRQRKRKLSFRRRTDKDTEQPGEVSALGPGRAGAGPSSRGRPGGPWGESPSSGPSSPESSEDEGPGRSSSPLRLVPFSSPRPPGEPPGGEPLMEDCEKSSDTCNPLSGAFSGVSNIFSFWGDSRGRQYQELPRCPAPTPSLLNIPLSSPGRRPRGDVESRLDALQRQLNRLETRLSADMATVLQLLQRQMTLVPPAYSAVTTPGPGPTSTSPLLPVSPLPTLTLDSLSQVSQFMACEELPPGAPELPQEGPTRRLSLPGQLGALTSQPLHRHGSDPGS
row,SMILES,Potency
1,CNC(=O)CSP(=S)(OC)OC,inactive
2,CCCCOCCOC(C)=O,inactive
3,CC(C)(C#N)N=NC(C)(C)C#N,inactive
4,O=C(O)c1nn(Cc2ccc(Cl)cc2Cl)c2ccccc12,inactive
5,CC1CC(=O)O1 (stereo not given),inactive
6,C=CC(Cl)CCl (stereo not given),inactive
7,C=CC(=O)OCC(CC)(COC(=O)C=C)COC(=O)C=C,inactive
8,CCCCC(C#N)(Cn1cncn1)c1ccc(Cl)cc1 (stereo not given),inactive
9,Oc1ccc(Cl)cc1Cl,inactive
10,CC(C)(O)C#N,inactive
11,O=NN1CCOCC1,inactive
12,CCOC(=O)c1ccccc1N,inactive
13,COc1ccc(O)c(C(C)(C)C)c1,inactive
14,CCNc1nc(Cl)nc(NC(C)(C)C#N)n1,inactive
15,Brc1ccc(Br)cc1,inactive
16,CCC/C=N/O,inactive
17,Nc1ncn[nH]1,inactive
18,c1ccc(C2CO2)cc1 (stereo not given),inactive

row,SMILES,Potency
1,Clc1ccc(C(Cl)(Cl)Cl)cc1,inactive
2,COc1ccc(C=O)cc1OC,inactive
3,CCOS(=O)(=O)OCC,inactive
4,ClCC(Cl)CCl,inactive
5,O=NN(c1ccccc1)c1ccccc1,inactive
6,CCC[CH2][Sn]([Cl])([CH2]CCC)[CH2]CCC,12.3 µM (active) and 6.92 µM (active)
7,Clc1cccc(C(Cl)(Cl)Cl)n1,inactive
8,COP(=O)(NC(C)=O)SC (stereo not given),inactive
9,CSc1nc(NC(C)C)nc(NC(C)C)n1,inactive
10,CN(C)c1ccccc1,inactive
11,CCOP(=S)(OCC)OP(=S)(OCC)OCC,inactive
12,CCOP(=O)(OCC)OCC,inactive
13,[CH3][Sn]([Cl])([Cl])[Cl],inactive
14,ClCc1ccccn1,inactive
15,CCCCCCCC[N+](C)(CCCCCCCC)CCCCCCCC,21.8 nM (active) and 39 nM (active) and 977 nM (active)
16,CC1(C)C(C(=O)OC(C#N)c2cccc(Oc3ccccc3)c2)C1(C)C (stereo not given),inactive
17,CCOP(=S)(OCC)SCSC(C)(C)C,inactive

# Molecular target: Cytochrome P450 3A4 (Homo sapiens) (UniProt P08684)
# Assay: Cytochrome P450 Family 3 Subfamily A Member 4 (CYP3A4) small molecule antagonists: luciferase reporter qHTS assay (AID 1671201)
# Conditions: P450-Glo CYP3A4 enzyme, luciferin luminescence, 1 h; series mostly up to 115 µM; activity change, negative = inhibition: at the top concentration
# Summary of the method: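 Room-temperature assay throughout: 10 min compound–enzyme/substrate preincubation, 1 h reaction after NADPH regeneration solution, 20 min detection. Luciferin formed from proluciferin substrate is quantified by luminescence.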
# Cytochrome P450 3A4 (Homo sapiens), sequence (P08684 whole entry, looked up): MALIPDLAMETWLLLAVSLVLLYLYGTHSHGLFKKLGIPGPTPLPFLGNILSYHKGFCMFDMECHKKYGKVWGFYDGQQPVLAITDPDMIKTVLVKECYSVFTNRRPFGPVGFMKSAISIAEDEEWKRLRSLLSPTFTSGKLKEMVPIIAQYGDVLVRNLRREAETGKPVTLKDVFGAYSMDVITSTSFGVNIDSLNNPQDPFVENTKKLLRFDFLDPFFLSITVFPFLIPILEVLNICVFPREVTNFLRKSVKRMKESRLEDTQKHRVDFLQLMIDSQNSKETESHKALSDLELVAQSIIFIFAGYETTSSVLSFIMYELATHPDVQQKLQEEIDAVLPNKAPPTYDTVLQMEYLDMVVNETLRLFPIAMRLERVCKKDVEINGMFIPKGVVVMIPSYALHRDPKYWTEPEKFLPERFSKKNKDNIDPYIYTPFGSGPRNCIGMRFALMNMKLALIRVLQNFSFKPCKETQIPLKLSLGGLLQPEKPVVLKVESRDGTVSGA
SMILES,Potency,"activity change, negative = inhibition"
CCCCOCCOC(C)=O,inactive,–
CC(C)(C#N)N=NC(C)(C)C#N,–,-3.34% (inactive)
O=C(O)c1nn(Cc2ccc(Cl)cc2Cl)c2ccccc12,inactive,–
CC1CC(=O)O1 (stereo not given),inactive,–
C=CC(Cl)CCl (stereo not given),inactive,–
C=CC(=O)OCC(CC)(COC(=O)C=C)COC(=O)C=C,818 nM (active) and 2.52 µM (active),–
CCCCC(C#N)(Cn1cncn1)c1ccc(Cl)cc1 (stereo not given),158 nM (active) and 224 nM (active),–
Oc1ccc(Cl)cc1Cl,inactive,–
CC(C)(O)C#N,inactive,–
O=NN1CCOCC1,inactive,–
CCOC(=O)c1ccccc1N,inactive,–
Brc1ccc(Br)cc1,inactive,–
CCC/C=N/O,inactive,–
CCCCOC(=O)COC(=O)c1ccccc1C(=O)OCCCC,22.3 µM (active) and 35.6 µM (active),–
Nc1ncn[nH]1,inactive,–
CC(C)(c1ccccc1)c1ccc(O)c(C(C)(C)c2ccccc2)c1,8.86 µM (active) and 6.33 µM (active),–
c1ccc(C2CO2)cc1 (stereo not given),inactive,–
Clc1ccc(C(Cl)(Cl)Cl)cc1,inactive,–

SMILES,Potency,"activity change, negative = inhibition"
COc1ccc(C=O)cc1OC,–,-10.7% (inactive)
CCOS(=O)(=O)OCC,–,1.09% (inactive)
ClCC(Cl)CCl,inactive,–
O=NN(c1ccccc1)c1ccccc1,inactive,–
CCC[CH2][Sn]([Cl])([CH2]CCC)[CH2]CCC,15.9 µM (active) and 20 µM (active),–
Clc1cccc(C(Cl)(Cl)Cl)n1,inactive,–
COP(=O)(NC(C)=O)SC (stereo not given),inactive,–
CSc1nc(NC(C)C)nc(NC(C)C)n1,inactive,–
CC(C)COC(=O)c1ccccc1C(=O)OCC(C)C,inactive,–
CN(C)c1ccccc1,32.5 µM (active) and inactive,–
CCOP(=S)(OCC)OP(=S)(OCC)OCC,32.6 µM (active) and 39.9 µM (active),–
CCOP(=O)(OCC)OCC,–,3.73% (inactive)
[CH3][Sn]([Cl])([Cl])[Cl],inactive,–
ClCc1ccccn1,inactive,–
CCCCCCCC[N+](C)(CCCCCCCC)CCCCCCCC,1 µM (active) and 449 nM (active) and 6.33 µM (active),–
CC1(C)C(C(=O)OC(C#N)c2cccc(Oc3ccccc3)c2)C1(C)C (stereo not given),–,-1.79% (inactive)
CCOP(=S)(OCC)SCSC(C)(C)C,12.7 µM (active) and 7.1 µM (active),–
